Vif-APOBEC3G blk – blocks the Vif interaction with human APOBEC3G | Q9HC16 | HeLa A3G-eYFP + Vif (tagged APOBEC3G with the HIV-1 protein that degrades it), YFP fluorescence, overnight | Potency, µM (doses to about 46.1 µM), inactives show at the top dose activity, negative = active, usual class: inhibitors | 410,000 compounds, 0.076% hits; also: potency is read from the fitted curve at half-maximal effect; % is scaled to controls: 0 for no effect and ±100 for the full control effect; nearly all actives have a fitted effect of over 60% in size
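Read-out is eYFP fluorescence (Ex 488/Em 500-530) from Vif-expressing HeLa A3G-eYFP cells; more signal means A3G escaped Vif-mediated degradation. Cells plated overnight, compound pinned in, incubated overnight at 37 deg C.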
TSHR antag – antagonists of human thyroid stimulating hormone receptor; P16473; TSHR-expressing cells, TSH-stimulated cAMP HTRF, 2 h; hits give low values; 330,000 compounds, 0.2% hits; activity change, negative = inhibition, % at 11.5 µM;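 active = activity change below a set negative limit, meaning inhibition stronger than a set level, cut at about -70% in these data; inconclusive = activity change between two set negative limits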; also: % is scaled to controls: 0 for no effect and ±100 for the full control effect
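Freshly harvested TSHR cells receive pin-tooled compound, then EC80 TSH at 4nM final. After 2 hours at 37 deg C, antibody in lysis buffer and cAMP-d2 are added; 30 minutes at ambient temperature precede the HTRF read.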
VDR inhibitor – blocks the human vitamin D receptor. P11473. VDR-SRC2-3 peptide fluorescence polarization, 2 h. Potency, µM, inactives show max response, negative = inhibition, most hits filed as inhibitors. 400,000 compounds, 0.93% hits. AID 504847; also: potency is read from the fitted curve at half-maximal effect; % is scaled to controls: 0 for no effect and ±100 for the full control effect
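Fluorescence polarization assay of small-molecule disruption of VDR binding to coregulator peptide SRC2-3. Compounds and controls pin-transferred, then read after 2 h incubation at ambient room temperature.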
Vif-A3F inh – Vif-A3F binding inhibition; HeLa A3F-eYFP + Vif (tagged APOBEC3F with the HIV-1 protein that degrades it), YFP fluorescence increase; Potency, µM (series often up to 46.1 µM), without a hit: at the top dose activity, negative = active; 390,000 compounds, 0.2% hits; also: potency is read from the fitted curve at half-maximal effect; % of control where 0% means no effect; nearly all actives have a fitted effect of over 65% in size
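Fluorescence increase (Ex 488/Em 500-530) after overnight compound treatment at 37 deg C flags inhibition of Vif-driven A3F-eYFP loss in stable HeLa A3F-eYFP/Vif cells seeded overnight beforehand.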
PLK1 PBD inh – blocks phosphopeptide binding to human PLK1 polo-box domain | P53350 | Plk1 PBD binding of FITC phosphopeptide, fluorescence polarization | Potency, µM, for inactives: max response, negative = inhibition, most hits filed as inhibitors | 360,000 compounds, 2.8% hits | AID 720504; also: potency is read from the fitted curve at half-maximal effect; series mostly up to about 57 µM; % is scaled to controls: 0 for no effect and ±100 for the full control effect; nearly all actives have a fitted effect of over 65% in size
Target sequence (P53350 whole entry, looked up, the tested form may be a part): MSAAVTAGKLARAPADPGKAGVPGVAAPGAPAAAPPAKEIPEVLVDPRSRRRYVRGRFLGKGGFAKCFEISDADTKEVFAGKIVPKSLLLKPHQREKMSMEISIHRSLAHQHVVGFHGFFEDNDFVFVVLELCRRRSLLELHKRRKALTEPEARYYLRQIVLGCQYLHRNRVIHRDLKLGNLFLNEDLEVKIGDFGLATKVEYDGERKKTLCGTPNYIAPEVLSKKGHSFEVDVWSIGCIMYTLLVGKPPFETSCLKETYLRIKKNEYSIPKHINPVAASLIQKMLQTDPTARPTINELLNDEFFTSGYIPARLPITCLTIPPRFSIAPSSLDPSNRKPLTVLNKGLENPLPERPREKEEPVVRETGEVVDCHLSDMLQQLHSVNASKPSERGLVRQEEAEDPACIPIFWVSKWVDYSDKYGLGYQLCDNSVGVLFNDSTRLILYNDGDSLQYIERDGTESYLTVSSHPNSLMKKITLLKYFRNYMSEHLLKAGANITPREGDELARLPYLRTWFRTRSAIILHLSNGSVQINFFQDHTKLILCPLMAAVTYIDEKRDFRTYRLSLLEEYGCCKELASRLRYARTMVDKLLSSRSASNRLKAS
Active calls of the source: *; ? = inconclusive; . = no result shown; ! = a repeat was not active. Sampled rows, rich in hits. Any-hit rate of the full collection: about 3.1%. Unless noted, calls follow the shape of the dose curve; as a rule, active = well fitted curve in the direction sought with a large enough effect; inconclusive = small, poorly fitted or top-dose-only effect, or another doubt; inactive = no such curve, though single readings can be large; an effect the other way counts as inactive or inconclusive.

SMILES	Vif-APOBEC3G blk	TSHR antag	VDR inhibitor	Vif-A3F inh	PLK1 PBD inh
C[n+]1cccc(Br)c1	2%	.	.	.	.
COc1ccc(C(=O)c2cc3ccc(O)cc3oc2=O)cc1	-1%	-2	7%	-8%	-9%
C=CCc1cccc2cc(C(=O)Nc3cccc(Cl)c3)c(=O)oc12	-3%	.	-5%	-4%	.
CC(C)Cc1cc(C(=O)Nc2sc3c(c2C#N)CCC3)no1	-14%	-19	-17%	-14%	24µM*
O=C(C#Cc1ccccc1)c1ccccc1	-29%	.	.	0%	3µM*
Cc1ccc2nc(COc3cccc(NC(=O)COc4ccc(F)cc4)c3)cc(=O)n2c1	3%	.	5%	-1%	.
Cc1cccc(OCC(=O)N(Cc2sccc2C)C2CCS(=O)(=O)C2)c1 (stereo not drawn)	.	.	5%	.	.
c1ccc(SCc2nc3ccccc3s2)nc1	0%	6	-24%	-4%	19µM*
CCS(=O)(=O)Nc1ccc(C(=O)CC2(O)C(=O)Nc3ccc(Br)cc32)cc1 (stereo not drawn)	-4%	-12	-14%	0%	21µM*
CC(C)(C)n1ncc2c(=O)n(Cc3ccccc3C#N)cnc21	1%	.	.	.	.
O=C1NC(=O)/C(=C\c2ccccc2Oc2ccc(F)c(F)c2)S1	?	-44	-9%	-7%	27µM*
CCS(=O)(=O)C1=NSC2=NC(=O)/C(=C\c3ccc(OS(=O)(=O)c4ccccc4)c(OC)c3)C(=N)N21	-6%	-11	50µM*	0%	27µM*
N[C@](CC1c2ccccc2Oc2ccccc21)(C(=O)O)[C@H]1C[C@@H]1C(=O)O	.	.	11%	.	.
COc1ccc(Br)cc1/C=C/C(=O)Nc1ccc2ccccc2c1	0%	-16	-4%	6%	1%
Cc1nc([N+](=O)[O-])cn1CC(O)c1ccc2c(c1)OCO2 (stereo not drawn)	-1%	.	.	.	.
O=C(O)c1ccc2c(=O)n(Cc3ccccc3)c(SCc3ccc([N+](=O)[O-])cc3)nc2c1	-6%	-13	79µM*	1%	?
Cc1ccc(NC(=O)Cn2sc3nc(C)cc(C)c3c2=O)c(Cl)c1	0%	-9	?	-9%	1.5µM*
c1ccc2c(c1)OCC(c1nnc3sc(-c4cnccn4)nn13)O2 (stereo not drawn)	-1%	1	?	4%	28µM*
COc1ccc(CNc2n[nH]c(-c3ccco3)n2)cc1OC	3%	.	-2%	-10%	.
Cc1ccc([C@@H]2CC=C(C(=O)O)[C@H](c3ccc(Br)cc3)N2S(=O)(=O)c2ccc(C)cc2)cc1	-5%	-26	-10%	-4%	?
CC1(C)CC2(CC(c3ccccc3F)c3ccc(O)c(O)c3O2)NC(=S)N1 (stereo not drawn)	-1%	8	22%	1%	19µM*
Nc1[nH]c(=O)nc2nnsc12	1%	.	.	.	.
Cc1cc(C)n(-c2cc(Cl)ccc2[N+](=O)[O-])n1	2%	-15	-5%	0%	27µM*
O=C(N/N=C\c1ccc(Br)o1)C1COc2ccccc2O1 (stereo not drawn)	?	-2	-8%	-12%	17µM*
COc1cccc(Nc2n[nH]c(=S)s2)c1	-7%	-12	?	-10%	24µM*
SMILES	Vif-APOBEC3G blk	TSHR antag	VDR inhibitor	Vif-A3F inh	PLK1 PBD inh
CCOC(=O)C1CCN(S(=O)(=O)c2nc3nc(C)cc(C)n3n2)CC1	1%	-3	-6%	-1%	30µM*
COc1cc(/C=N/NC(=O)/C(=C/c2ccccc2)CCO)ccc1O	-5%	2	-12%	5%	-3%
Cc1cccc(Nc2n[nH]c(=S)s2)c1C	0%	-2	-78%	-2%	30µM*
Cc1ccc(N(CC(=O)N2CCN(c3ccccc3)CC2)S(=O)(=O)c2c(C)noc2C)cc1	4%	.	-5%	-21%	.
CCOC(=O)c1sc2nccc(N(C)C)c2c1N=CNOCc1ccccc1	1%	-19	-4%	7%	-4%
CN(C)C(=S)NCc1ccccc1	1%	15	?	8%	2.7µM*
CC(C)/C=N/NC(=O)c1ccc(Cl)cc1	1%	-2	?	0%	27µM*
